According to PubChem BioAssay AID1159580 (chemical genetic matrix, 2015):
Where “and” joins values, the source holds several entries; their conditions need not be identical. Equal values may be shown once. About 2,000 (36%) of roughly 5,500 compounds were called active. Inconclusive results (about 18%) are left out. Cut-off read from the data, not from the text of the source: active = normalized growth mostly below about 0.91 (no sharp cut-off); inconclusive = no clear call, values can overlap the other calls; inactive = mostly above about 0.92. The list shows a part of the results.

Assay: chemical genetic growth profiling, strain panel (AID 1159580);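 note: tested at 20 µM; growth read once vehicle control cultures reached saturation at 30 °C; 1 = growth at the plate median or of vehicle wells; lower values mean less growth of the strain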
Details: S. cerevisiae deletion strains, growth OD

Measured: normalized growth

NC(C(=O)O)C(O)C(=O)O (stereo not drawn)
inactive: locus YAL013W, strain DEP1, stronger effect = lower value 1.04 | locus YAL021C, strain ccr4, stronger effect = lower value 0.941 | locus YAL026C, strain drs2, stronger effect = lower value 0.998 | locus YAL030W, strain snc1, stronger effect = lower value 0.98 | locus YBL061C, strain skt5, stronger effect = lower value 0.996 | locus YBR009C, strain hhf1, stronger effect = lower value 0.955 | locus YBR021W, strain FUR4, stronger effect = lower value 0.993 | locus YBR023C, strain chs3, stronger effect = lower value 0.994 | locus YBR171W, strain sec66, stronger effect = lower value 0.997 | locus YBR229C, strain ROT2, stronger effect = lower value 1.01 | locus YBR231C, strain swc5, stronger effect = lower value 1.03 | locus YBR279W, strain paf1, stronger effect = lower value 0.993 | locus YCL011C, strain gbp2, stronger effect = lower value 0.98 | locus YCL016C, strain dcc1, stronger effect = lower value 0.978 | locus YCL029C, strain bik1, stronger effect = lower value 1.03 | locus YCL061C, strain MRC1, stronger effect = lower value 1 | locus YCL069W, strain vba3, stronger effect = lower value 0.991 | locus YCR088W, strain abp1, stronger effect = lower value 1 | locus YDL005C, strain med2, stronger effect = lower value 0.982 | locus YDL035C, strain GPR1, stronger effect = lower value 1.02 | locus YDL040C, strain nat1, stronger effect = lower value 0.996 | locus YDL074C, strain BRE1, stronger effect = lower value 1.02 | locus YDL101C, strain DUN1, stronger effect = lower value 1.02 | locus YDL134C, strain PPH21, stronger effect = lower value 1.01 | locus YDL185W, strain tfp1, stronger effect = lower value 1.02 | locus YDL192W, strain arf1, stronger effect = lower value 1.02 | locus YDR001C, strain nth1, stronger effect = lower value 0.97 | locus YDR069C, strain doa4, stronger effect = lower value 0.969 | locus YDR101C, strain arx1, stronger effect = lower value 1.04 | locus YDR137W, strain rgp1, stronger effect = lower value 0.982 | locus YDR159W, strain sac3, stronger effect = lower value 1.05 | locus YDR162C, strain NBP2, stronger effect = lower value 1.04 | locus YDR195W, strain ref2 0.973 | locus YDR297W, strain sur2, stronger effect = lower value 0.994 | locus YDR318W, strain mcm21, stronger effect = lower value 1.01 | locus YDR334W, strain swr1, stronger effect = lower value 0.983 | locus YDR335W, strain msn5, stronger effect = lower value 0.986 | locus YDR388W, stronger effect = lower value 1.02 | locus YDR392W, strain spt3, stronger effect = lower value 0.91 | locus YDR502C, strain sam2, stronger effect = lower value 1.03 | locus YEL003W, strain gim4, stronger effect = lower value 0.999 | locus YEL037C, strain rad23, stronger effect = lower value 0.983 | locus YEL061C, strain CIN8 (second series), stronger effect = lower value 0.99 | locus YEL061C, strain CIN8, stronger effect = lower value 1.01 | locus YER015W, strain faa2, stronger effect = lower value 0.997 | locus YER016W, strain bim1, stronger effect = lower value 0.991 | locus YER110C, stronger effect = lower value 1.03 | locus YER111C, strain swi4, stronger effect = lower value 0.994 | locus YER155C, strain BEM2 (second series), stronger effect = lower value 1.03 | locus YER155C, strain BEM2, stronger effect = lower value 0.983 | locus YER167W, strain BCK2, stronger effect = lower value 1.01 | locus YFR010W, strain ubp6, stronger effect = lower value 0.986 | locus YGL078C, strain dbp3, stronger effect = lower value 1.02 | locus YGL086W, strain mad1, stronger effect = lower value 1 | locus YGL167C, strain pmr1, stronger effect = lower value 0.969 | locus YGL173C, strain kem1, stronger effect = lower value 0.999 | locus YGL227W, strain vid30, stronger effect = lower value 0.997 | locus YGL240W, strain doc1, stronger effect = lower value 1 | locus YGL248W, strain PDE1, stronger effect = lower value 1.02 | locus YGL253W, strain hxk2, stronger effect = lower value 1.02 | locus YGR078C, strain PAC10, stronger effect = lower value 1.02 | locus YGR135W, strain pre9, stronger effect = lower value 1.01 | locus YGR252W, strain gcn5, stronger effect = lower value 0.999 | locus YHR013C, strain ard1, stronger effect = lower value 0.969 | locus YHR027C, strain rpn1, stronger effect = lower value 0.991 | locus YHR030C, strain SLT2, stronger effect = lower value 1 and 1.03 | locus YHR079C, strain IRE1 (second series), stronger effect = lower value 1.02 | locus YHR079C, strain IRE1, stronger effect = lower value 1.03 | locus YHR094C, strain hxt1, stronger effect = lower value 1.02 | locus YHR129C, strain ARP1, stronger effect = lower value 1.01 | locus YHR142W, strain chs7, stronger effect = lower value 0.983 | locus YHR200W, strain rpn10, stronger effect = lower value 1.02 | locus YIL066C, strain RNR3, stronger effect = lower value 1.02 | locus YIL073C, strain SPO22, stronger effect = lower value 1.09 | locus YIL125W, strain kgd1, stronger effect = lower value 1.01 | locus YIR030C, strain dcg1, stronger effect = lower value 1.02 | locus YJL092W, strain hpr5, stronger effect = lower value 0.986 | locus YJL095W, strain BCK1 (second series), stronger effect = lower value 0.993 | locus YJL095W, strain BCK1, stronger effect = lower value 1.03 and 1.06 | locus YJL115W, strain asf1, stronger effect = lower value 0.965 | locus YJL129C, strain trk1, stronger effect = lower value 1.02 | locus YJL134W, strain LCB3, stronger effect = lower value 1.01 | locus YJL154C, strain vps35, stronger effect = lower value 0.987 | locus YJL164C, strain tpk1, stronger effect = lower value 0.96 | locus YJL166W, strain qcr8, stronger effect = lower value 0.988 | locus YJL168C, strain set2, stronger effect = lower value 1.01 | locus YJL187C, strain SWE1 (second series), stronger effect = lower value 1.03 | locus YJR043C, strain POL32, stronger effect = lower value 1.02
